Test results reported in the supplement of paper PMC12632987.
Over roughly 4,500 sequences, “median log2 fold change of GCK-ALFA target abundance (FLAG IP / Myc IP barcode read proportion)” has its median near 0.078; the lowest 2% begin near -0.6. This is one part of a sample in which the lowest values are shown more often than they occur.

B1: GBRAP_52_6269 (protein)
chain: MKELAEKLAKEFIETSLNGTEEEVKEFAKKLVETESQELIELMLEIVVEMAKSLNAEELEKLLDAFLILEDELEEAGKDTLPAEDAAAELAKLYMEKLKE
B2: GBRAP_52_5997 (protein)
chain: REERIEALARELVEATLAGDDERVRALLRRIAAELSDEEIVETVRLATRLLERDPRATLEDLANFIDLVEDVLEEEGKSDELIARVLGAIAEAIYEAELE
B3: GBRAP_52_5996 (protein)
chain: AEARIRALAEELVAAVLAGDEERVRAILRRIAAELSDEEIVETVRLATRLLARDPRATLEDLARFIDIVEEVLEEEGKSDRLIADVLGAIAEAIAEVEAE
B4: GBRAP_39_5719 (protein)
chain: EEEEEAENIFSYYEAVGAKKMYERGISLDELFAELYARARELAADDPELAAALDELRALAEAAGDEAKLAAAGLMSRLVEGEPREEILADAEKLIAYLKS
B5: GBRAP_128_3452 (protein)
chain: STEEKVKKAEELMNKIIESSDEEVPALAAELVDLIGESDDESAKAIAEVIIKKIPELSEEKLEILADVFVARRPELTPEKQEVLNEIAVAIGEEILEKEE
B6: GBRAP_125_2964 (protein)
chain: SEEEDLEALATLAKALGFDEDDVEEAVRLARKFGFKNTLIALFLAEGYDEVADLVEKLTEEEAKEVLKRLAEEIKKNPELTPEEVVKLAKELFEEVIAKK
B7: GBRAP_160_4000 (protein)
chain: MEEIEELKEEIEEIIDETIAAMEGLTPEERLTLVRGMVGEIIQLVEDSPAVSDEAEDEIAELGDELVEEVEANRDAPLEVWRELLERFLEEIKKILDKEE
B8: GBRAP_11_2888 (protein)
chain: KKEKLKELAELARKIAELIEKLLEEGTDNEELLKEIEKLLKELEKLTKEYADKGSQKLTEIAKELFKKALEDPENRKEYLEELLAAVRVLEGDYLLEYEE
B9: GBRAP_128_3538 (protein)
chain: SLEEVKKRAREVMEKIKNSSVEEAYEITKEFLEELKSLSLEEVEAAIEVLEELLPELSAEKLEAIADAMREMRPTLSPEKQRLVADLQVEALNEAEEKEE
B10: GBRAP_35_5578 (protein)
chain: EDKEMLLETVRDLAEATIEAIKEGDLDLAIALLEALLRTAELAVEELANDAEALEEIAALLERVIAAIKEHLADDPRVQALLARLEALLARTKALLAAVK
B11: GBRAP_184_5199 (protein)
chain: KVLEIEVTVSNLEEAKKKMEEILAKAKEEKADLLLILDLKTSTKEIIETIMNALGKIKKEGYAPNVLVELEGDLSDENIDLAFKLADEAGVSLVIALPEE
B12: GBRAP_11_2855 (protein)
chain: KKEKLKEIAELAKKAIELLKELLKKGVDDKELQKKIKELLEKLLELVKKYLDEASVKLAKEALESFKKSLEDPENKEKYINESLAFLEVLLGDVLLEIDE
B13: GBRAP_139_3755 (protein)
chain: SKTEEAIKEIVELVKDPNATLEEIEEKVKEIAKELDEESIKKVLKAAAEAAKSLSVERIEELEERFIKILKEEGRSEDVIDFLEGEFNEAAALSAYREEL
B14: GBRAP_196_5419 (protein)
chain: SLVQEARKINEEAEKRLKATDKEVTVVVSTGDLERHREAVEKAIDYAKEHPDELVLLVFMDDLETALEAARYAKELAEKEGVDLVVEVASRELEEHPDEE
B15: GBRAP_14_3875 (protein)
chain: MEEIKKIIDDMVAEIVAFVKEVSPEIAPEVEKRLNEIREKTLARIEETGDPLAAFDAMEEEMIAAMEEITADLPEEDRTAILAELRVRLAEARYRIDEVL
B16: GBRAP_150_3934 (protein)
chain: DLEELLLLAESVADLLDLALNEGIDRLKALKRAQELLKDLIKEADEELKEIAKKAQELIKKAIKLEEEGGEEKEIKKLLKKAQELAKELAKELEKKIEEE
B17: GBRAP_11_2819 (protein)
chain: MDEVVKELIEVLKKLAEAADKYLKEDVGDEELLKKIEELAKKALELAKKLNDPAVIREAQAILDTVEEAKKDPANREQYVANARAGARTLLANLEEEAEE
B18: GBRAP_35_5522 (protein)
chain: DSDTLTVEMLVATIEDLTLAVPDMDVETAVQIATQLIKAAEELAKDIKNNVEGLKKLRDALAKLRDALEKHYGDDPLAQQVIAQIDKLIAEIDKMIKEAK
B19: GBRAP_95_7082 (protein)
chain: EEDLETLEDLAQTAIDLYEAGFEEQAARAAKAAAEELEELGYKVADKELLTKLLTYAADLAPKYFDEEEIERWLKIAEATGAPQSIIDALRAALAAKKAA

target: GABARAP, O95166; test: median log2 fold change of GCK-ALFA target abundance (FLAG IP / Myc IP barcode read proportion) (log2 ratio); each designed protein is fused to an ALFA-tag nanobody in HEK293 cells to bring the named protein to FLAG-tagged glucokinase (GCK); Myc marks an untargeted standard; higher = target protein stabilised (more abundant); details: target protein: 3xFLAG-MCP-GCK-ALFA reporter; HEK293 landing pad (RPLP)
Method in brief: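 Sequencing of reverse-transcribed, amplified circular RNA barcodes from anti-FLAG and anti-Myc immunoprecipitates provided the readout for an ALFA-nanobody-fused binder library recombined into HEK293 landing-pad cells. Those cells were induced with 2 μg mL^−1 doxycycline, transfected with a plasmid expressing a FLAG-tagged target and a Myc-tagged standard, and lysed after 48 h. Target abundance is the per-binder median log2 ratio of FLAG to Myc barcode read proportions. Only barcodes at a proportion of ≥10^−7 in both replicates and binders with ≥3 barcodes per replicate were kept, with a 10^−6 pseudocount added before the two replicates were pooled.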

Sequence of GABARAP, O95166 (O95166 whole entry, the tested form may be a part): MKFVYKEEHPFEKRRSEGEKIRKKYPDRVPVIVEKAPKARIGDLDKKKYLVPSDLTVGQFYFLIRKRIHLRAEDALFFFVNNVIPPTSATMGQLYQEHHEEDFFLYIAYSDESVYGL

Binder | median log2 fold change
B1 | 0.267
B2 | -0.74
B3 | -0.179
B4 | 0.194
B5 | 0.274
B6 | -0.94
B7 | -0.0825
B8 | -0.0328
B9 | 0.273
B10 | -0.85
B11 | -0.0295
B12 | 0.193
B13 | 0.234
B14 | 0.0489
B15 | 0.256
B16 | 0.0862
B17 | 0.324
B18 | -0.0356
B19 | 0.268
